# A549 tox: kills or reduces viability of A549 cells in Nrf2 counter-screen. A549 ARE-Fluc cells, CellTiter-Fluor viability, 18-24 h. Potency, µM (series often up to 46 µM), hits mostly inhibitors. 390,000 compounds, 0.16% hits
#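 Cytotoxicity counterscreen: CellTiter-Fluor fluorescence was measured in A549 ARE_Fluc cells after 18-24 h of compound exposure in a concentration series. The subsequent BugLite luminescent read reports ARE-luciferase activity.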
# Nrf2 inh: blocks Nrf2 signaling | A549 ARE-Fluc reporter, luciferase luminescence, 18-24 h | 360,000 compounds, 2.1% hits | AID 504444 | Potency, µM (series often up to 46 µM), usual class: inhibitors; note: nearly all actives have a fitted effect of over 60% in size
#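 A549 ARE_Fluc cells, 5000/well, 5% FBS OPTI-MEM; compounds in dose-response, 18-24 h at 37 °C/5% CO2; CellTiter-Fluor viability read (Ex 405/Em 525), then BugLite luciferase luminescence = Nrf2 activity.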
# Giardia kill: Giardia lamblia killing; Giardia lamblia trophozoite viability; activity change, % at 7.66 µM, hits read low; 340,000 compounds, 0.15% hits; AID 540267; in the data active = activity change below about -80%; inconclusive = between about -30% and that limit;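 note: parasites exposed to compound for two days anaerobically before the ATP read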
#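 Media and compound were dispensed first, then trophozoites at 100 cells/well; plates sat 48 hrs at 37 deg C without oxygen before ATP luminescence reagent was added and read after 15-30 min at room temperature.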
# KB-3-1 tox: KB-3-1 parental cell cytotoxicity; KB-3-1 viability, CellTiter-Glo ATP luminescence, 72 h; Potency, µM (doses to about 46.1 µM), hits mostly cytotoxic; 400,000 compounds, 1.4% hits; AID 1347075; note: nearly all actives have a fitted effect of over 60% in size
#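 Using CellTiter-Glo luminescence, growth of non-resistant KB-3-1 adenocarcinoma cells is assessed 72 h after pin-tool compound addition at 37 °C. Normalized responses across the concentration series yield fitted curves.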
# PI4K2A block: PI4K2A (human) kinase inhibition | activity change, negative = inhibition, % at 76.9 µM | purified PI4K2A, ADP-Glo luminescence, 1 h; active compounds read low | 420,000 compounds, 0.13% hits; in the data active = activity change below about -50%; inconclusive = mostly about -30% to -49%
# Target sequence (Q9BTU6 whole entry, looked up): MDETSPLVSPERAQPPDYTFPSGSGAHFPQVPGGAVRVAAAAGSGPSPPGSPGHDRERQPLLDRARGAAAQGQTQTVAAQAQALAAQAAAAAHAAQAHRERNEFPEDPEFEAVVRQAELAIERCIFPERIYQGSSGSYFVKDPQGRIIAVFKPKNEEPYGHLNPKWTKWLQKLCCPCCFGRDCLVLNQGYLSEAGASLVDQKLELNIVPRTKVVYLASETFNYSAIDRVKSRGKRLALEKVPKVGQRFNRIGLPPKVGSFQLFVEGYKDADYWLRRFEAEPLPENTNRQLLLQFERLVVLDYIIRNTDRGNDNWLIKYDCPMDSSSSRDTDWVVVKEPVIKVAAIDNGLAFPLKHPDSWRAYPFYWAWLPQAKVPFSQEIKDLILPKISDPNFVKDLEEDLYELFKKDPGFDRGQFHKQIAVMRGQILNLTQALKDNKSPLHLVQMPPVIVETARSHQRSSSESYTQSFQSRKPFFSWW
#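 PI4K2A activity was measured by ADP-Glo luminescence: enzyme (4 ug/mL stock) and phosphatidylinositol (1.2 mM stock) in Tris pH 7.5/MgCl2/EGTA/Triton X-100 buffer were reacted with ATP (300 microM stock) for one hour at ambient temperature.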
# KB-V1 MDR tox: KB-V1 MDR subline cytotoxicity; KB-V1 MDR cells viability, CellTiter-Glo, 72 h; Potency, µM (top dose mostly 46.1 µM), actives largely listed as cytotoxic; 400,000 compounds, 3.4% hits; AID 1347076; note: nearly all actives have a fitted effect of over 60% in size
#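 Following 72 h at 37 degrees C with compound, KB-V1 cell viability was read by CellTiter-Glo luminescence, medium being phenol-red-free DMEM plus 10% FBS; concentration-response parameters came from normalized, curve-fitted qHTS data.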
# Hits are given with their value; n = inactive; u = inconclusive; x = not tested or not shown; ! = a repeat was not active; [ ] = dose if it differs, or a comment. Most compounds without a hit are left out; they make up all but 5.7% or so of the library. Unless noted, calls come from the whole dose curve; as a rule, active = well fitted curve in the direction sought with a large enough effect; inconclusive = small, poorly fitted or top-dose-only effect, or another doubt; inactive = no such curve, though single readings can be large; an effect the other way counts as inactive or inconclusive.
SMILES,A549 tox,Nrf2 inh,Giardia kill,KB-3-1 tox,PI4K2A block,KB-V1 MDR tox
CC(C)Oc1cccc(-c2cc(C(=O)NN3CCOCC3)c3ccccc3n2)c1,n,n,n,n,n,n
CCc1cc2c(-c3ccccc3)cc(=O)oc2cc1OC(C)C(C)=O (configuration not stated),n,6.5µM,n,u,n,u
Cn1c(=O)cc(OCC(=O)N2CCCc3ccccc32)c2ccccc21,n,n,n,n,n,14.6µM
COc1ccc(-c2nc(C)c(CCNS(=O)(=O)c3ccc(F)cc3)s2)cc1OC,n,x,x,u,n,9.2µM
CCC(=O)N1CCN(c2nc(-c3ccc(Cl)cc3)cs2)CC1,n,u,n,u,n,u
O=C(Nc1ccc(Oc2cccc(C(F)(F)F)c2)nc1)c1cccs1,n,16µM,n,n,n,n
CCOC(=O)c1nn(-c2ccccc2)c(C#N)c1NC(=O)c1nn(CC)cc1Br,n[1.84 µM],u,n,n,n,n
O=C1CCC2(CCCCC2)N1CCCO,x,x,x,x,n,x
CCCCC12CN3CC(C)(CN(C1)C31C(=O)N(C)c3ccc(C)cc31)C2=O (configuration not stated),n,n,n,n,n,9.2µM
Cc1csc(NC(=O)CCn2c(=O)sc3ccccc32)n1,n,n,n,n,n,23µM
Cc1cc2c(s1)c1cnn(Cc3c(F)cccc3F)c(=O)c1n2C,n,n,x,x,x,x
CN(CC(=O)Nc1cccc(S(=O)(=O)N2CCOCC2)c1)CC(=O)Nc1ccc(Cl)c(C(F)(F)F)c1,u,20.6µM,n,u,n,u
COc1cc(C2C3=C(Nc4ncnn42)c2ccccc2CC3)cc(OC)c1OC (configuration not stated),u,n,n,0.29µM,n,0.65µM
CC1CCN(CC(=O)N2c3ccccc3CC2C)CC1 (configuration not stated),n,u,n,n,n,n
Cc1cc(C(=O)c2ccc(Cl)cc2)c(NC(=O)CCl)s1,n,n,n,u,n,u
O=S(=O)(Nc1nc2ccccc2nc1NCc1ccco1)c1ccc(Cl)cc1,n,20.6µM,n,u,n,u
Cc1cccc2cc(CN(Cc3nnnn3C3CCCC3)C3CCCCC3)c(=O)[nH]c12,u,u,n,n,n,23µM
O=C(Nc1ccc2c(c1)OCCO2)Nc1nnc(-c2ccncc2)s1,x,x,x,n,x,n
COCCCNc1nc2ccccc2nc1NS(=O)(=O)c1cc(Cl)ccc1Cl,n,21µM,u,u,n,u
COc1ccc(CN(C)C(=O)CCl)cc1,n,n,n,n,n,n
CC(=O)N1CCN(c2ccc(NC(=O)c3ccc4c(c3)OCCO4)cc2Cl)CC1,n,u,n,n,n,u
CCc1ccc(OCc2nc(-c3ccc(-n4cccc4)cc3)no2)cc1,n,u,x,n,n,n
CCOC(=O)c1cnc(SC)nc1Oc1cccc(NS(=O)(=O)c2ccc(F)cc2)c1,n,n,n,n,n,n
Cc1ccc(CNS(=O)(=O)c2ccc(-c3cnc(C4CC4)o3)cc2)cc1,n,n,n,n,n,n
O=C(NCC1CCCO1)C(=O)NCC(c1ccco1)N1CCN(c2ccc(F)cc2)CC1 (configuration not stated),n,n,n,n,n,8.2µM
SMILES,A549 tox,Nrf2 inh,Giardia kill,KB-3-1 tox,PI4K2A block,KB-V1 MDR tox
Cc1cc2c(N=O)c(NO)ccc2[nH]1,n,u,n,u,n,4.1µM
Cc1cc(Nc2ccc([N+](=O)[O-])cc2)nc2ccccc12,u,n,n,n,n,n
COc1ccc(C(=O)N2N=C(c3cccs3)CC2c2ccccc2O)cc1 (configuration not stated),u,18µM,n,n,n,n
O=C(CNS(=O)(=O)c1ccc(Br)s1)N1CCN(c2ccccn2)CC1,x,x,x,x,n,x
COc1cc(-c2noc(C)c2C#Cc2ccc(N)cc2)cc(OC)c1OC,n,n,n,0.82µM!,n,1.3µM!
C=CCOc1ccc(C=CC(=O)c2c(O)c(OC)c(OC)c(OC)c2OC)cc1,n,n,n,u,n,5.8µM
c1ccc(Cn2nnnc2C(c2cccs2)N2CCc3ccccc3C2)cc1 (configuration not stated),n,n,n,n,n,n
CC(C)C(=O)N1CCN(c2ccc(NC(=O)c3ccc4c(c3)OCCO4)cc2Cl)CC1,u,x,n,u,n,2.91µM
O=c1c2sccc2n(Cc2cccc(F)c2)c(=O)n1-c1ccc(F)cc1,n,n,n,n,n,8.2µM
CCOc1ccc2nc(NC(=O)c3ccoc3C)sc2c1,n,u,n,10µM,-83,8.2µM
Cc1cc(=O)[nH]c(SCC(=O)Nc2cccc(Cl)c2F)n1,x,x,x,x,n,x
Cc1ccccc1CSCC(=O)Nc1c(C)n(C)n(-c2ccccc2)c1=O,n,n,n,n,n,18.4µM
O=c1c(S(=O)(=O)c2ccccc2)cn(Cc2ccccc2)c2cc(N3CCOCC3)c(F)cc12,n,u,x,n,n,n
CCC[C@H]1[C@@H](OC(=O)NCc2ccc(C(F)(F)F)cc2)CC[C@@]23CCCN2C(=O)CCC[C@@H]13,x,x,x,x,n,x
CCc1ccc(NC(=O)c2sc3nc(C)nc(N4CCN(c5ccccn5)CC4)c3c2C)cc1,n,u,n,n,n,u
Cc1ccc(-c2noc(-c3ccc(NC4CCCC4)c([N+](=O)[O-])c3)n2)cc1,n,n,x,n,n,n
CCOc1ccc(S(=O)(=O)Nc2ccccc2SC)cc1,n,x,n,u,n,16µM
COC(=O)c1ccccc1OCCOCCOc1cccc2ccc(C)nc12,n,n,n,n,n,u
Cn1c(=O)oc2cc(S(=O)(=O)N3CCCC(C(=O)Nc4ccccn4)C3)ccc21 (configuration not stated),n,n,n,n,n,n
CCOc1ccc(NS(=O)(=O)c2ccc(NS(=O)(=O)c3ccccc3)cc2)cc1,n,n,n,n,n,n
COc1ccc(CN2CCN(C(=O)c3ccc(S(=O)(=O)N4CCCCCC4)cc3)CC2)cc1,n,u,n,8.2µM,n,2.3µM
COc1ccc(/C=N\NC(=O)CN2CCN(Cc3ccccc3)CC2)cc1OCc1ccccc1,x,x,x,x,n,x
C=CCNC(=S)N/N=C(\C)c1cccc(NC(C)=O)c1,n,n,n,n,n,n
O=C(OCc1cn(Cc2ccc(F)c(F)c2)nn1)N1CCOCC1,x,x,x,x,n,x
O=C(O)c1cn(C2CC2)c2cc(Cl)c(F)cc2c1=O,x,x,x,x,n,x
SMILES,A549 tox,Nrf2 inh,Giardia kill,KB-3-1 tox,PI4K2A block,KB-V1 MDR tox
COc1ccccc1-n1c(SCc2cc(=O)oc3cc(O)ccc23)nc2ccccc2c1=O,n,n,n,u,n,18µM
COc1ccc(CSc2nc(C)cc(=O)[nH]2)cc1Br,n,n,n,n,n,18µM
O=C(Nc1cc(SCCO)cc([N+](=O)[O-])c1)c1ccc(Br)o1,n,u,n,u,n,21µM
COc1ccc(NC(=O)Nc2ccc(F)cc2F)c(C)c1,n,n,n,n,n,n
O=S1(=O)C=C(Sc2nc3ccccc3s2)c2ccccc21,23.1µM,18.4µM,n,2.31µM,n,u
COc1ccc(O)c(CN2CCN(C/C=C/c3ccccc3)CC2)c1,u,x,n,n,n,15µM

# Screens deposited in PubChem BioAssay by National Center for Advancing Translational Sciences (NCATS).
